The list is not random: actives were taken first. Their share in the collection is about 1.8%.
DUSP3 inh: blocks human VHR1 dual specificity phosphatase | P51452 | recombinant VHR phosphatase, pNPP absorbance | inhibition, % at 13.3 µM | 0.52% of 290,000 active; in the data active = inhibition above about 50%
Target sequence (P51452 whole entry, looked up): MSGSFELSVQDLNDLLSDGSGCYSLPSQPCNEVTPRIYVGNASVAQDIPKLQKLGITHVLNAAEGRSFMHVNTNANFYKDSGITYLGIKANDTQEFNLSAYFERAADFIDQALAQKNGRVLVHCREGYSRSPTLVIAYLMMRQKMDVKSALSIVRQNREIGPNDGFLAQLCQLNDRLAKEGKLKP
PrPC surface inh: cell surface PrPC inhibition, primary TR-FRET screen; inhibition, % at 13.8 µM; 0.43% of 370,000 active; AID 720596; TR-FRET read-out; in the data active = inhibition above about 24%
PfHsp40 rescue: compounds rescuing yeast from Plasmodium falciparum HSP40 toxicity | 0.68% of 340,000 active | S. cerevisiae expressing PfHsp40, growth rescue, ATP luminescence | growth rescue, % at 12.5 µM | AID 504582; in the data active = growth rescue above about 28%, passing the limit was not always enough;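 note: yeast W303a lacking pdr1 and pdr3 grown in galactose medium; growth measured after three days at 30 °C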
RN4220 kill: S. aureus RN4220 growth inhibition | inhibition, % (test concentration not listed) | OD600, 16 h | 0.33% of 330,000 active; in the data active = inhibition above about 85%
Sa ugtP lethal: compounds lethal to S. aureus RN4220 ugtP deletion mutant; 0.54% of 330,000 active; AID 1259309; growth inhibition, % (test concentration not listed); OD600 growth, 16 h; in the data active = growth inhibition above about 68%
Numbers stand for hits; - = inactive; . = no result given.

SMILES	DUSP3 inh	PrPC surface inh	PfHsp40 rescue	RN4220 kill	Sa ugtP lethal
COC(=O)c1ccc(-n2c(C)ccc2-c2ccccc2)cc1	-	-	-	-	97
FC(F)(F)c1ccc(CN2CCN(Cc3ccco3)CC2)cc1	-	-	49.5	-	-
COc1cc2cc(C(=O)N3CC(COS(C)(=O)=O)c4ccc(O)cc43)[nH]c2c(OC)c1OC (centres undefined)	.	.	63.4	.	.
C=CS(=O)(=O)N(Cc1ccc(F)cc1)C(=C)C(=O)OC	.	53	.	.	.
Brc1ccccc1OCCNCc1ccccc1	-	-	-	-	-
CC(OC(=O)c1[nH]cnc1C(=O)N1CCN(C(=O)OC(C)(C)C)CC1)c1ccccc1 (centres undefined)	.	.	.	-	-
Nc1cc2c3ccccc3ccc2c2ccccc12	.	-	249	-	-
CCCCOc1ccc(/C=C/C(=O)OCC(=O)NC2CCS(=O)(=O)C2)cc1OCC (centres undefined)	.	-	-	-	92
CCOc1ccc(C=NNC(=O)Cn2ccnc2C)cc1	.	.	.	-	-
CCOC(=O)c1ccc(N2C(=O)CC(N3CCC(O)(c4ccc(Cl)cc4)CC3)C2=O)cc1 (centres undefined)	-	-	534.4	-	-
Nc1nnc(CCS(=O)(=O)c2cc(Cl)ccc2Cl)s1	-	-	-	-	-
CCc1cc(-c2n[nH]c(C)c2Oc2ccc(C(C)C)cc2)c(O)cc1O	-	-	-	86.4	98.9
CCCC1SC(=NN=Cc2ccc(C)cc2)N(Cc2ccc(OC)cc2)C1=O (centres undefined)	.	.	.	-	-
Cc1nc2c(cc1C(=O)NN=Cc1ccc([N+](=O)[O-])cc1)c(=O)n(C)c(=O)n2C	.	.	.	-	-
Clc1ccc(-c2cc3ccccc3nc2N2CCCC2)cc1	-	-	-	-	-
O=[N+]([O-])c1ccc(N=Nc2ccc(O)cc2O)cc1	-	-	-	98.6	98.0
Cc1c(C(=O)NCC2COc3ccccc3O2)oc2ccc(S(=O)(=O)N(C)C3CCCCC3)cc12 (centres undefined)	52	-	-	-	-
Clc1ccc(OCCCNCc2ccccc2)c2ccccc12	-	-	-	100	95
O=C(NCCNS(=O)(=O)c1ccccc1)c1ccc([N+](=O)[O-])cc1	58.3	-	-	-	-
CCCOc1ccc(N2C(=O)CC(N3CCC(C(=O)OCC)CC3)C2=O)cc1 (centres undefined)	-	-	522.9	-	-
O=C(O)c1cccc(NC(=S)NC(NC(=O)c2cccc([N+](=O)[O-])c2)C(Cl)(Cl)Cl)c1 (centres undefined)	-	-	-	-	-
COc1cc(-c2cc(=O)c3ccc(O)cc3o2)cc(OC)c1OC	.	-	.	.	.
Cc1ccccc1CN(C)CCS(=O)(=O)c1cc(Cl)ccc1Cl	-	-	61	.	.
Cc1ccc(SCC(=O)Nc2nnc(C(C)(C)C)s2)cc1	54.3	-	-	-	-
Cc1ccc(CNC(=O)CCn2cc(-c3ccc(C)cc3)nc2CCN)cc1	.	-	40	.	.
SMILES	DUSP3 inh	PrPC surface inh	PfHsp40 rescue	RN4220 kill	Sa ugtP lethal
Cc1ccc(C(C)(C)C)cc1S(=O)(=O)Nc1ncnc2sccc12	.	-	250.9	-	-
C/C(=N\NC(=O)c1ccccc1Cl)c1c(O)n(C2CCCCC2)c(=O)[nH]c1=O	-	-	-	-	-
CN(c1ccccc1)c1nc(N2CCCC2)nc(-n2ccnc2)n1	-	-	392.9	-	-
CC(N)c1csc(Nc2ccc(C(=O)c3ccccc3)cc2)n1 (centres undefined)	.	-	.	.	.
O=C(O)c1cc(-c2ccc(/C=C3/SC(=S)N(Cc4ccccc4)C3=O)o2)ccc1Cl	-	-	-	97	101
CCN(C(=O)CN1C(=O)S/C(=C\c2cccc(OC)c2)C1=O)C1CCS(=O)(=O)C1 (centres undefined)	52.3	-	-	-	-
COC(=O)N1CCc2c(sc(NC(=O)C3=COCCO3)c2C#N)C1	.	-	-	-	-
O=S(=O)(c1ccccc1)[C@@]1(c2ccccc2)CC2ON=C(c3cccc(Br)c3)C2C1 (some centres undefined)	.	.	.	-	-
CN(C)CCCOC(=O)C1c2ccccc2Oc2ccccc21	-	-	43.6	-	-
c1ccc(-c2csc(Nc3ncccn3)n2)cc1	55.4	-	-	-	-
COc1ccc(NS(=O)(=O)c2ccc(NC(=O)c3ccc(CN4CCOCC4)cc3)cc2)cc1	-	-	50	-	-
COc1c(N2CC3CCCNC3C2)c(F)cc2c(=O)c(C(=O)O)cn(C3CC3)c12 (centres undefined)	.	.	.	101	100
Cc1ccc(C(=O)O)cc1N1C(=O)c2cccc3c([N+](=O)[O-])ccc(c23)C1=O	-	-	-	.	.
COc1cccc(C(C(=O)NC2CCCC2)N(Cc2cccnc2)C(=O)Cc2cccs2)c1 (centres undefined)	50.4	-	-	-	-
O=C1[C@H]2[C@@H](c3ccccc3)N[C@]3(CCCN(Cc4ccc(Br)cc4)C3=O)[C@H]2C(=O)N1Cc1ccccc1	.	-	.	.	.
COc1ccc(NC(=S)N(CCC(C)C)C2CCN(C(C)C)CC2)cc1	-	-	-	-	-
COc1ccc(CN2C(=NC(=O)COc3ccccc3)SC3CS(=O)(=O)CC32)cc1 (centres undefined)	-	-	-	-	-
CN(C)CCN=Cc1c(O)n(CCC2=CCCCC2)c(=O)[nH]c1=O	-	-	-	-	-
Nc1nonc1-n1nnc(C(=O)NN=Cc2cccc(F)c2)c1CN1CCCC1	.	.	.	-	-
COc1ccc2cnn(CCOc3cc(C)ccc3C(C)C)c(=O)c2c1OC	-	-	320	-	-
CCC(=O)Nc1c2c(nn1-c1ccccc1C)CSC2	-	-	-	-	-
CN1c2ccsc2C(=NNC(=O)c2c(F)cccc2F)CS1(=O)=O	.	.	.	-	-
COc1ccc(CN2Cc3cccc4c3C(CC2=O)C(O)C(O)C4)cc1 (centres undefined)	.	.	.	-	-
O=c1c2c([nH]c3ccccc13)CCCC2	-	-	-	-	-
CCOC(=O)[C@]12Cc3cc(OC)ccc3[C@H]1N(C)C(=O)c1cc(OC)ccc12	.	-	.	.	.
COC(=O)C1CC2CCC(O)CC2N1Cc1ccccc1OS(=O)(=O)c1ccc(C)cc1 (centres undefined)	.	.	.	-	-
Cn1c(-c2c(N)n(C3CCCC3)c3nc4ccccc4nc23)nc2ccccc21	-	-	490	-	-
CCSc1nncn1N=Cc1ccc(OC)c(OC)c1	.	.	.	-	-

Assay outcomes (PubChem)
